In PubChem BioAssay (NCI):
This is part of a sample that, as a whole, favours compounds with a hit. Of some 79,000 tested, about 15% had one in any assay. Activity calls are given as the source filed them. Cut-off read from the data, not from the text of the source: active = growth inhibition above about 70%; inactive = the rest.

What was measured:
[1] = NCI Yeast Anticancer Drug Screen. Data for the rad52 strain (AID 147);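 note: 0% = growth of vehicle-treated control cultures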; conditions: S. cerevisiae rad52 mutant growth inhibition, active compounds read high
Method in brief: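 Yeast strain carrying a DNA damage repair alteration was exposed to test compounds. Growth inhibition was measured relative to vehicle-treated controls.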

[2] = NCI Yeast Anticancer Drug Screen. Data for the wt1 strain (AID 149);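 note: 0% = growth of vehicle-treated wt1 cultures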; conditions: S. cerevisiae wt1 strain (SPY 50644) growth inhibition, active compounds read high
Method in brief: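 Measured: growth of wt1 yeast under compound versus vehicle treatment, reported as inhibition.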

[3] = NCI Yeast Anticancer Drug Screen. Data for the rad50EPP+ strain (AID 151);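 note: 0% = growth of vehicle-treated control cultures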; conditions: S. cerevisiae rad50 mutant strain, active compounds read high
Method in brief: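 Yeast strain carrying rad50 alteration (rad50EPP+) exposed to compounds; growth inhibition measured relative to vehicle-treated controls.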

[4] = NCI Yeast Anticancer Drug Screen. Data for the rad50 strain (AID 155);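 note: 0% = growth of vehicle-only cultures of the same strain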; conditions: S. cerevisiae rad50 strain growth inhibition, active compounds read high
Method in brief: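 Growth of the mutant yeast was measured after compound exposure and referenced to vehicle-treated cultures.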

[5] = NCI Yeast Anticancer Drug Screen. Data for the mec2-1 strain (AID 157); conditions: S. cerevisiae mec2-1 strain, active compounds read high
Method in brief: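 mec2-1 yeast strain, carrying an alteration in DNA damage repair or cell cycle control, was exposed to compounds; growth inhibition was measured relative to vehicle-treated controls.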

[6] = NCI Yeast Anticancer Drug Screen. Data for the rad14 strain (AID 159);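 note: 0% = growth of vehicle-treated control cultures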; conditions: S. cerevisiae rad14 strain growth inhibition, active compounds read high
Method in brief: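 Here, inhibition of yeast growth was measured after compound exposure, using a strain with a genetic defect in DNA damage repair and vehicle-treated cultures as the reference.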

[7] = NCI Yeast Anticancer Drug Screen. Data for the sgs1 mgt1 strain (AID 161);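 note: 0% = growth of cultures given vehicle only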; conditions: S. cerevisiae sgs1 mgt1 strain, active compounds read high
Method in brief: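 Percent growth inhibition was derived by comparing compound-exposed mutant yeast with vehicle-exposed cultures. The strain carries alterations in DNA damage repair.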

[8] = NCI Yeast Anticancer Drug Screen. Data for the CLN2oe strain (AID 163);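 note: 0% = growth of vehicle-only control cultures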; conditions: S. cerevisiae CLN2oe strain, active compounds read high
Method in brief: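 Yeast cells carrying a defined cell-cycle control alteration were exposed to test compounds. Growth inhibition was scored against vehicle-treated control cultures.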

[9] = NCI Yeast Anticancer Drug Screen. Data for the cln2 rad14 strain (AID 165);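 note: 0% = growth equal to vehicle treated cultures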; conditions: S. cerevisiae cln2 rad14 strain, active compounds read high
Method in brief: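 Yeast carrying cln2 and rad14 alterations (cell cycle control and DNA damage repair) were exposed to compounds. Growth inhibition was measured against vehicle-treated controls.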

[10] = NCI Yeast Anticancer Drug Screen. Data for the bub3 strain (AID 167); conditions: S. cerevisiae bub3 mutant strain, active compounds read high
Method in brief: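 Whole-cell yeast assay. The mutant strain was incubated with compounds, and growth inhibition was determined by comparison with vehicle-treated cells.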

[11] = NCI Yeast Anticancer Drug Screen. Data for the wt2 strain (AID 169);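 note: 0% = growth of vehicle-treated yeast cultures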; conditions: S. cerevisiae wt2 strain growth inhibition, active compounds read high
Method in brief: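 Yeast cells were exposed to test compounds, and growth inhibition was measured relative to vehicle-treated controls.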

[12] = NCI Yeast Anticancer Drug Screen. Data for the mlh1 strain (AID 171);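 note: 0% = growth of vehicle-treated control cultures of the same strain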; conditions: S. cerevisiae mlh1 strain growth inhibition, active compounds read high
Method in brief: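 Yeast carrying a defined genetic alteration in DNA damage repair or cell cycle control were exposed to test compounds. Growth inhibition was measured relative to vehicle-treated controls.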

[13] = NCI Yeast Anticancer Drug Screen. Data for the mlh1 rad18 strain (AID 175); conditions: S. cerevisiae mlh1 rad18 strain growth inhibition, active compounds read high
Method in brief: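 Growth inhibition of the yeast strain was measured after compound exposure and expressed relative to vehicle-treated controls. The strain carries defined defects in DNA damage repair.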

[14] = NCI Yeast Anticancer Drug Screen. Data for the rad18 strain (AID 177); conditions: S. cerevisiae rad18 mutant growth inhibition, active compounds read high
Method in brief: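 Yeast carrying a defined DNA damage repair alteration were exposed to compounds. Growth inhibition was expressed relative to vehicle-treated controls.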

[15] = NCI Yeast Anticancer Drug Screen. Data for the sgs1 strain (AID 173);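 note: 0% = growth of vehicle-only control cultures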; conditions: S. cerevisiae sgs1 mutant, active compounds read high
Method in brief: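 Yeast mutant strains carrying defined defects in DNA damage repair or cell cycle control were exposed to test compounds. Growth inhibition was scored against vehicle-treated controls.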

[16] = NCI Yeast Anticancer Drug Screen. Data for the mgt1 strain (AID 153); conditions: S. cerevisiae mgt1 mutant growth inhibition, active compounds read high
Method in brief: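 Yeast mgt1 strain (DNA repair/cell-cycle alteration panel) exposed to compounds; growth inhibition measured relative to vehicle-treated controls.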

[17] = at 5.0 µM (retest, dose inferred, filed as 0.5)
[18] = at 50.0 µM (retest, dose inferred, filed as 5.0)

Measured: growth inhibition

O=C(NCCCl)Sc1ccc(Cl)cc1
inactive: [1]; at 1.2 µM 3% | [1]; at 3.7 µM 7% | [1]; at 11.0 µM 10% | [1]; at 33.0 µM 55% | [2]; at 1.2 µM -3% | [2]; at 3.7 µM -3% | [2]; at 11.0 µM 0% | [2]; at 33.0 µM 21% | [3]; at 1.2 µM 3% | [3]; at 3.7 µM 7% | [3]; at 11.0 µM 22% | [3]; at 33.0 µM 56% | [4]; at 1.2 µM 4% | [4]; at 3.7 µM -7% | [4]; [17] -166% | [4]; at 11.0 µM 7% | [4]; at 33.0 µM 55% | [5]; at 1.2 µM 1% | [5]; at 3.7 µM 1% | [5]; [17] -52% | [5]; at 11.0 µM -10% | [5]; at 33.0 µM 13% | [6]; at 1.2 µM -1% | [6]; at 3.7 µM -7% | [6]; at 11.0 µM 2% | [6]; at 33.0 µM 33% | [7]; [17] -65% | [7]; [18] 53% | [8]; at 1.2 µM -1% | [8]; at 3.7 µM -2% | [8]; at 11.0 µM -2% | [8]; at 33.0 µM 9% | [8]; at 100.0 µM 60% | [9]; [17] -67% | [9]; [18] 8% | [9]; at 50.0 µM 42.8% | [10]; at 1.2 µM 2% | [10]; at 3.7 µM 0% | [10]; [17] -71% | [10]; at 11.0 µM 1% | [10]; at 33.0 µM 29% | [11]; at 1.2 µM 1% | [11]; at 3.7 µM 0% | [11]; at 11.0 µM 0% | [11]; at 33.0 µM 30% | [12]; at 1.2 µM -5% | [12]; at 3.7 µM 1% | [12]; at 11.0 µM 2% | [12]; at 33.0 µM 19% | [13]; [17] -141% | [14]; at 1.2 µM 0% | [14]; at 3.7 µM 3% | [14]; at 11.0 µM 5% | [14]; at 33.0 µM 44%
active: [1]; at 100.0 µM 99% | [2]; at 100.0 µM 80% | [3]; at 100.0 µM 90% | [4]; [18] 85% | [4]; at 50.0 µM 95.2% | [4]; at 100.0 µM 98% | [5]; [18] 82% | [5]; at 50.0 µM 99.3% | [5]; at 100.0 µM 85% | [6]; at 100.0 µM 75% | [7]; at 50.0 µM 84.5% | [10]; [18] 84% | [10]; at 50.0 µM 96.2% | [10]; at 100.0 µM 91% | [11]; at 100.0 µM 92% | [12]; at 100.0 µM 93% | [13]; [18] 84% | [13]; at 50.0 µM 97.8% | [14]; at 100.0 µM 93%

Clc1ccc2c(c1)N(CCCN1CCCC13CCCCC3)c1ccccc1S2
active: [9]; at 50.0 µM 84% | [13]; [18] 95%
inactive: [1]; at 1.2 µM 1% | [1]; at 3.7 µM 3% | [1]; at 11.0 µM 2% | [1]; at 33.0 µM 1% | [1]; at 100.0 µM -7% | [2]; at 1.2 µM 1% | [2]; at 3.7 µM -3% | [2]; at 11.0 µM -5% | [2]; at 33.0 µM -5% | [2]; at 100.0 µM -7% | [3]; at 1.2 µM 0% | [3]; at 3.7 µM 3% | [3]; at 11.0 µM -2% | [3]; at 33.0 µM -3% | [3]; at 100.0 µM -7% | [4]; at 1.2 µM 4% | [4]; at 3.7 µM 10% | [4]; [17] 3% | [4]; at 11.0 µM 4% | [4]; at 33.0 µM 4% | [4]; [18] 61% | [4]; at 50.0 µM -2.15% | [4]; at 100.0 µM 2% | [5]; at 1.2 µM -3% | [5]; at 3.7 µM 3% | [5]; [17] -3% | [5]; at 11.0 µM 2% | [5]; at 33.0 µM 0% | [5]; [18] 20% | [5]; at 50.0 µM 39.8% | [5]; at 100.0 µM -8% | [6]; at 1.2 µM -2% | [6]; at 3.7 µM -7% | [6]; at 11.0 µM -2% | [6]; at 33.0 µM 0% | [6]; at 100.0 µM 4% | [7]; [17] -11% | [7]; [18] 43% | [7]; at 50.0 µM -25.4% | [8]; at 1.2 µM 2% | [8]; at 3.7 µM 4% | [8]; at 11.0 µM 4% | [8]; at 33.0 µM 3% | [8]; at 100.0 µM 2% | [9]; [17] -21% | [9]; [18] -5% | [10]; at 1.2 µM 4% | [10]; at 3.7 µM -13% | [10]; [17] -5% | [10]; at 11.0 µM 1% | [10]; at 33.0 µM 2% | [10]; [18] 15% | [10]; at 50.0 µM -0.55% | [10]; at 100.0 µM 7% | [11]; at 1.2 µM 1% | [11]; at 3.7 µM 2% | [11]; at 11.0 µM 0% | [11]; at 33.0 µM -2% | [11]; at 100.0 µM -2% | [15]; at 1.2 µM -2% | [15]; at 3.7 µM -3% | [15]; at 11.0 µM -6% | [15]; at 33.0 µM -7% | [15]; at 100.0 µM -6% | [13]; [17] -6% | [13]; at 50.0 µM 10.1% | [14]; at 1.2 µM -1% | [14]; at 3.7 µM -1% | [14]; at 11.0 µM -9% | [14]; at 33.0 µM -22% | [14]; at 100.0 µM -33%

COc1nc2c(c(=O)n1C)N=C(c1ccccc1)[C@H](C(CC(=O)c1ccccc1)c1ccccc1)C(c1ccccc1)N2 (stereo partly specified)
active: [4]; [18] 94% | [5]; [18] 94%
inactive: [1]; at 1.2 µM -2% | [1]; at 3.7 µM 13% | [1]; at 11.0 µM 34% | [1]; at 33.0 µM 31% | [1]; at 100.0 µM 60% | [2]; at 1.2 µM -27% | [2]; at 3.7 µM -20% | [2]; at 11.0 µM -19% | [2]; at 33.0 µM 6% | [2]; at 100.0 µM 46% | [16]; at 1.2 µM -53% | [16]; at 3.7 µM -38% | [16]; at 11.0 µM -9% | [16]; at 33.0 µM 34% | [16]; at 100.0 µM 60% | [4]; at 1.2 µM 6% | [4]; at 3.7 µM 3% | [4]; [17] 65% | [4]; at 11.0 µM 5% | [4]; at 33.0 µM 21% | [4]; at 50.0 µM 52.4% | [4]; at 100.0 µM 55% | [5]; at 1.2 µM -16% | [5]; at 3.7 µM -9% | [5]; [17] 13% | [5]; at 11.0 µM -8% | [5]; at 33.0 µM -4% | [5]; at 50.0 µM 61.5%
